KB-3-1 tox – KB-3-1 parental cell cytotoxicity. actives 1.4% (n = 400,000). AID 1347075. KB-3-1 viability, CellTiter-Glo ATP luminescence, 72 h. Potency, µM (doses to about 46.1 µM), most hits filed as cytotoxic; also: nearly all actives have a fitted effect of over 60% in size
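Cytotoxicity in the drug-sensitive parental line KB-3-1 was scored as loss of CellTiter-Glo luminescence following 72 h incubation with compound. Values come from curve fitting of normalized concentration-response data.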
KB-V1 MDR tox – kills drug-selected multidrug resistant KB-V1 cells. KB-V1 MDR cells viability, CellTiter-Glo, 72 h. Potency, µM (doses to about 46.1 µM), hits mostly cytotoxic. actives 3.4% (n = 400,000). AID 1347076; also: nearly all actives have a fitted effect of over 60% in size
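Readout: CellTiter-Glo luminescence, 10 min after addition. Cells: KB-V1 MDR subline, 72 h at 37 degrees C with compound. Analysis: corrected, normalized data fitted to concentration-effect curves.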
HT1080 IDH1KD tx – kills HT-1080 cells with IDH1 knockdown | Potency, µM (series often up to 46.1 µM), hits mostly cytotoxic | HT-1080 IDH1 knockdown viability, ATP luminescence, 48 h | actives 2% (n = 360,000)
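Using the IDH1-knockdown HT-1080 line run in the same batch and compound series as the NT line, viability after 48 h at 37 °C was determined by CellTiter-Glo luminescence and expressed as % activity.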
HT1080NT lethal – kills 2HG-producing HT-1080-NT fibrosarcoma cells. actives 1.6% (n = 360,000). Potency, µM (series often up to 46.1 µM), actives largely listed as cytotoxic. HT-1080-NT fibrosarcoma viability, CellTiter-Glo ATP luminescence, 48 h. AID 686970;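 also: NT is the 2HG producing partner of a matched IDH1 knockdown line; nearly all actives have a fitted effect of over 55% in size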
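HT-1080-NT fibrosarcoma cells (2HG-overproducing), 750 cells/well in RPMI with 5% FBS, dosed after 2 h and incubated 48 h at 37C. CellTiter-Glo luminescence normalized to DMSO and no-cell wells; concentration-response curves fitted and classed.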
IL1B secr inh – inflammasome signaling inhibition, IL-1 beta readout | activity change, % at 57.5 µM | AID 743279 | THP-1 LPS/ATP IL-1B secretion, AlphaLISA, 16 h; active compounds read low | actives 4.7% (n = 360,000); in the data active = activity change below about -50%; inconclusive = mostly about -30% to -49%
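Secreted IL-1B measured by AlphaLISA bead assay after 16 h compound exposure of THP-1 cells; compounds (final up to 57.5 uM) added 1 h before LPS (250 ng/mL) and ATP (1.25 mM) stimulation; lower signal means less secretion.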
A number is an active result; - = inactive; ? = inconclusive; . = no result given; [ ] = another dose, or the depositor's remark. Sampled rows, rich in hits. Any-hit rate of the full collection: about 8.8%. Unless noted, calls follow the shape of the dose curve; as a rule, active = well fitted curve in the direction sought with a large enough effect; inconclusive = small, poorly fitted or top-dose-only effect, or another doubt; inactive = no such curve, though single readings can be large; an effect the other way counts as inactive or inconclusive.

SMILES | KB-3-1 tox | KB-V1 MDR tox | HT1080 IDH1KD tx | HT1080NT lethal | IL1B secr inh
Cc1cccc(NC(=O)c2cccc(N3C(=O)C4C5CCC(C5)C4C3=O)c2)c1C (stereo not drawn) | - | 8.2µM | - | - | -
COc1ccccc1Nc1nc(N)nc(CSC(=S)N2CCN(c3ccccc3)CC2)n1 | - | ? | - | - | -
O=C(Nc1nc(=O)c2ccccc2s1)c1ccc(Cl)cc1 | - | - | - | - | -
O=S(=O)(Nc1c(S(=O)(=O)c2ccccc2)c2nc3ccccc3nc2n1C1CCCCC1)c1ccccc1 | - | - | 16µM | ? | -69
CCOc1ccc2nc(NC(=O)c3ccco3)sc2c1 | - | ? | 18µM | 21µM | -
NC(Cc1ccc(C(F)(F)F)cc1)c1csc(NC(=O)Nc2ccccc2Cl)n1 (stereo not drawn) | - | - | ? | 14.6µM | -71.7
Cc1ccc(S(=O)(=O)Nc2ccc3cc([N+](=O)[O-])ccc3c2[N+](=O)[O-])cc1 | ? | ? | ? | 2.59µM | -
CCCCN(C(=O)c1cc(-c2ccc(F)cc2)nc2ccccc12)c1c(N)n(CCCC)c(=O)[nH]c1=O | ? | - | - | - | -69.7
COc1ccc(NS(=O)(=O)N2CCOCC2)cc1 | - | - | - | - | -
Cc1ccc(Cn2ccc(NC(=O)c3noc4c3CCCCC4)n2)cc1 | ? | 5.2µM | - | - | -
O=C1CC(N2CCOCC2)C(=O)N1Cc1ccc(N2CCCC2=O)cc1 (stereo not drawn) | - | - | - | - | -
O=C(Nc1ccccc1C(=O)N/N=C/c1ccncc1)c1ccccc1 | ? | - | 9.2µM | 20.6µM | -
COC(=O)c1cc(S(=O)(=O)N2CCN(c3cccc(Cl)c3)CC2)c[nH]1 | - | - | - | - | -
CCn1ccnc1CNC(=O)c1ccc2oc(C(C)C)nc2c1 | - | - | - | - | -
COc1ccc(C(=O)NC(=S)N2CCOCC2)cc1Br | - | - | - | - | -
C=C1C=C(C(F)F)n2ncc(C(=O)NC(C)CC)c2N1 (stereo not drawn) | - | - | . | . | .
Cc1ccc(S(=O)(=O)NC(=O)C2(C)CCN2C(=O)CCc2ccc(Cl)cc2Cl)nc1 (stereo not drawn) | - | - | - | - | -
CN1CCN(c2ccc(S(=O)(=O)N3CCCCC3)cc2NC(=O)/C=C/c2ccc(Cl)c([N+](=O)[O-])c2)CC1 | - | - | ? | - | -80.7
C=CCNC(=O)N1CCC(c2nc3ccccc3s2)CC1 | - | ? | - | - | -
CCN(CC(=O)Nc1c(Cl)cccc1Cl)C(=O)C1CCN(c2ncnc3sc(C)c(C)c23)CC1 | - | - | - | - | -
COc1ccc(C2CC(=O)N(Cc3ccc(F)cc3)c3ccccc3S2)cc1 (stereo not drawn) | ? | 14.6µM | . | . | .
COc1cccc(N2CCN(C(=S)Nc3cc(C)cc(C)c3)CC2)c1 | - | ? | - | - | -
CCN(CC)C(=O)Cn1c(=O)n(-c2ccc(Cl)c(Cl)c2)c(=O)c2c(C)c(C(=O)N(CC)CC)sc21 | - | - | . | . | .
CCC(=O)NC(=S)Nc1ccc(S(=O)(=O)NC2CCCCC2)cc1 | - | ? | - | - | -
Nc1n[nH]c(N)c1N=Nc1ccccc1 | - | - | - | - | -66
SMILES | KB-3-1 tox | KB-V1 MDR tox | HT1080 IDH1KD tx | HT1080NT lethal | IL1B secr inh
Cc1cc(N2CCN(C)CC2)nc2ccc(NC(=S)N3CCN(c4ccccn4)CC3)cc12 | - | - | ? | 16µM | ?
COc1cc(-c2nnc(SCc3c(F)cccc3Cl)o2)cc(OC)c1OC | ? | ? | - | - | -58
COc1cccc(C(=O)N2CCN(Cc3cc(Br)ccc3OC)CC2)c1 | - | - | - | - | -51
S=c1[nH]cnc2scc(-c3ccc(Br)cc3)c12 | ? | ? | 13µM | 21µM | -
O=C(/C=C/c1cccs1)Nc1nccs1 | - | - | - | ? | -
CCOC(=O)c1c(C)[nH]c(C(=O)C(C)Cl)c1C (stereo not drawn) | ? | - | - | - | -101
CCOC(=O)N1CCN(C(=O)Cc2ccc(Cl)cc2)CC1 | - | - | - | - | -
CC(=O)c1ccc(N2CCN(C(=O)c3cc4c(s3)-c3ccccc3OC4)CC2)cc1 | - | 16µM | . | . | .
CCOc1ccc(NC(=O)Cn2c(=O)cc(C)c3c(C)nn(-c4ccc(CC)cc4)c32)cc1 | - | - | . | . | .
CC(C)Oc1cc(F)ccc1-c1cc(C(=O)NCc2ccccn2)[nH]n1 | - | ? | - | - | -
CCN(C(=O)COC(=O)c1ccc2ccccc2n1)c1c(N)n(Cc2ccccc2)c(=O)[nH]c1=O | - | - | - | - | -
CC(C)[C@@H]1Cc2[nH]c(=S)[nH]c(=O)c2[C@H](C)O1 | 8.2µM | 5.8µM | - | - | -
Cc1cccc(C)c1NC(=O)CSc1nc(-c2cccs2)cc(C(F)(F)F)n1 | - | ? | . | . | .
CC(C)OC(=O)/C(C#N)=C/c1cn(C)c2ccccc12 | - | - | - | - | -54
COCCCNCCCCOc1c(Cl)cc(C)cc1Br | - | ? | - | ? | -
N#C/C(=C\c1cccnc1)C(=O)Nc1ccc(O)cc1F | - | - | - | - | -
O=C(NCC(=O)N1CC=C(c2ccccc2)CC1)c1ccc(OC(F)F)cc1 | ? | 13µM | - | ? | -
COC(=O)c1cc(C(=O)N2CCN(c3cccc(Cl)c3)CC2)cc([N+](=O)[O-])c1 | 1µM | ? | 0.46µM | 0.52µM | -
COc1cc(OC)cc(C(=O)N[C@H](C(=O)OCC(=O)Nc2ccc(C)cc2C)C(C)C)c1 | ? | - | - | - | -
CCc1ccc2[nH]c(=O)c(CN(CCN(CC)CC)C(=S)NCc3ccco3)cc2c1 | 23.1µM | ? | ? | - | -63.7
Nc1nc(NCCCN2CCOCC2)nc(Nc2ccccc2F)c1[N+](=O)[O-] | - | - | - | - | -57
COc1ccc(-c2c(C)sc(NC(=O)c3ccnn3C)c2C#N)cc1 | 10.3µM | ? | 20.6µM | 13µM | -
Cc1ccccc1-c1nc2cc(NC(=O)COc3ccc(F)cc3)ccc2o1 | - | - | . | . | .
COc1ccc(CN(C)C(=O)c2ccc(NS(=O)(=O)c3ccc(F)cc3)cc2)c(OC)c1OC | - | ? | - | - | -
COC(=O)c1ccc(C)c(NS(=O)(=O)c2ccc(C)c([N+](=O)[O-])c2)c1 | - | - | ? | - | -
COC(=O)C(C(=O)OC)c1cc2c(cc1CNS(=O)(=O)c1ccc(C)cc1)OCO2 | - | ? | - | - | -
CN(C)CCCN1C(=O)c2cccc3c([N+](=O)[O-])ccc(c23)C1=O | 23.1µM | ? | 5.8µM | ? | -51.1
O=C(NCc1cccs1)c1noc2c1CCCC2 | - | - | 18µM | ? | -
CC(OC(=O)c1ccc(NC(=O)CC#N)cc1)C(=O)NC(c1ccccc1)c1ccccc1 (stereo not drawn) | - | - | - | - | -
